The source of these data is publication PMC8384837, “Expanding the binding specificity for RNA recognition by a PUF domain”.

What all share (assay): yeast three-hybrid, YBZ-1, SC-Leu-His + 0.5 mM 3-AT, 4 days
Details in all cases: tags: N-Gal4 AD-HA kept; label: inside an RPR1-promoter hybrid RNA with tandem MS2 sites; ssRNA

One experiment addresses PUM1 PUF domain R8-KKF (Homo sapiens, UniProt Q14671 828-1176, N1122K;Y1123K;Q1126F). A digest of the protocol:
(§1)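 Repeat regions from input (SC-Leu) and selection (SC-Leu-His + 0.5 mM 3-AT) plates were PCR-amplified and Illumina-sequenced after four days of growth. The cells were strain YBZ-1 with a LexA–MS2 coat fusion and a HIS3 reporter, co-expressing Pumilio-1 PUF domain libraries and matching RNA elements from a centromeric plasmid. The interaction score is the log change in variant frequency from input to selection, taken in log2 with a pseudocount of 1 for absent variants.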

For a further experiment, the target named is PUM1 PUF domain R8-CHR (Homo sapiens, UniProt Q14671 828-1176, N1122C;Y1123H;Q1126R). The gist of the method:
as §1

A further experiment concerns the target PUM1 PUF domain R3-ARL (Homo sapiens, UniProt Q14671 828-1176, C935A;Q939L). A digest of the protocol:
as §1

The next experiment addresses T1, PUM1 PUF domain R6-IFL (Homo sapiens, UniProt Q14671 828-1176, N1043I;Y1044F;Q1047L).
T1 sequence: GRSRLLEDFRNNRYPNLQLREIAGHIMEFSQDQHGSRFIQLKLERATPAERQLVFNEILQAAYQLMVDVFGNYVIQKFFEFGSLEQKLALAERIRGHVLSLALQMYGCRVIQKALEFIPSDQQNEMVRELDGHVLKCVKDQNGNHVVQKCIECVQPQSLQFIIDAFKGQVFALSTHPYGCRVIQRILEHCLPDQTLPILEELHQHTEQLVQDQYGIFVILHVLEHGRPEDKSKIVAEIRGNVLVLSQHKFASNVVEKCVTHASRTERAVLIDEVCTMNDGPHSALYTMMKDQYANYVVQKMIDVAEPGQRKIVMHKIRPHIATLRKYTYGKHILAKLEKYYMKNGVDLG
A digest of the protocol: as §1

For another experiment, the target named is PUM1 PUF domain R5-GWW (Homo sapiens, UniProt Q14671 828-1176, C1007G;R1008W;Q1011W). The gist of the method: as §1
Another experiment addresses PUM1 PUF domain R1-KER (Homo sapiens, UniProt Q14671 828-1176, S863K;R864E;Q867R). The gist of the method: as §1
The next experiment concerns the target PUM1 PUF domain R1-RKS (Homo sapiens, UniProt Q14671 828-1176, S863R;R864K;Q867S). A digest of the protocol: as §1
The next experiment deals with PUM1 PUF domain R7-IMR (Homo sapiens, UniProt Q14671 828-1176, S1079I;N1080M;E1083R). A digest of the protocol: as §1
The next experiment addresses PUM1 PUF domain R7-RRY (Homo sapiens, UniProt Q14671 828-1176, S1079R;N1080R;E1083Y). A digest of the protocol: as §1
Another experiment deals with PUM1 PUF domain R4-SMV (Homo sapiens, UniProt Q14671 828-1176, N971S;H972M;Q975V). The gist of the method: as §1
PUM1 PUF domain R4-SMV, sequence (Q14671 828-1176 N971S/H972M/Q975V): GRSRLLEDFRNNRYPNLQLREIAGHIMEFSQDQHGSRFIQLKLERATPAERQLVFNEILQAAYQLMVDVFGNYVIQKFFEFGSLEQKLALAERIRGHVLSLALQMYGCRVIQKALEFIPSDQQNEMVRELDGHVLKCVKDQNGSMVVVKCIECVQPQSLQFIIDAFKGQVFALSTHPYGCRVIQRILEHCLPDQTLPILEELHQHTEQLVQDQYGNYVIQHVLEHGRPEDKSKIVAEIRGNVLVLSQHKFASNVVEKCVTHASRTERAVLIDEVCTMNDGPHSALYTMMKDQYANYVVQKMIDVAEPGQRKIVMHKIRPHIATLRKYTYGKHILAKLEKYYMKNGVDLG
For a further experiment, the target named is PUM1 PUF domain R3-GNE (Homo sapiens, UniProt Q14671 828-1176, C935G;R936N;Q939E). A digest of the protocol:
as §1

For another experiment, the target named is PUM1 PUF domain R3-IYS (Homo sapiens, UniProt Q14671 828-1176, C935I;R936Y;Q939S). The gist of the method:
as §1

The next experiment addresses PUM1 PUF domain R3-TFL (Homo sapiens, UniProt Q14671 828-1176, C935T;R936F;Q939L). A digest of the protocol:
as §1

The target of another experiment is PUM1 PUF domain R3-PWV (Homo sapiens, UniProt Q14671 828-1176, C935P;R936W;Q939V). A digest of the protocol: as §1
A further experiment deals with PUM1 PUF domain R3-SNP (Homo sapiens, UniProt Q14671 828-1176, C935S;R936N;Q939P). The gist of the method: as §1
The next experiment deals with PUM1 PUF domain R5-SRI (Homo sapiens, UniProt Q14671 828-1176, C1007S;Q1011I). The gist of the method: as §1
For the next experiment, the target named is T2, PUM1 PUF domain R6-SFA (Homo sapiens, UniProt Q14671 828-1176, N1043S;Y1044F;Q1047A).
T2 sequence: T1 sequence with I216S, L220A
The gist of the method: as §1

In the next experiment the target is PUM1 PUF domain R5-FRQ (Homo sapiens, UniProt Q14671 828-1176, C1007F). The gist of the method:
as §1

In a further experiment the target is PUM1 PUF domain R1-RQN (Homo sapiens, UniProt Q14671 828-1176, S863R;R864Q;Q867N). A digest of the protocol: as §1
Another experiment concerns the target PUM1 PUF domain R4-PWT (Homo sapiens, UniProt Q14671 828-1176, N971P;H972W;Q975T). A digest of the protocol: as §1

Where a chain is given by its changes, count along the chain named.

For “GGCUAGAACUAGUGGAUCCCCCGGCGCCCGGCGGCUCGAGCCCGGGUAAGCGUAAAUAGUCUGCAUGCCGCCGGGCGCCAUGCCUGCAGGUCGACUCUAGAAAACAUG”, the figures for the binding signal with PUM1 PUF domain R8-KKF and in the experiment with PUM1 PUF domain R8-CHR were 3 log2 enrichment (interaction score) and 4.19 log2 enrichment (interaction score), respectively.
Regarding “GGCUAGAACUAGUGGAUCCCCCGGCGCCCGGCGGCUCGAGCCCGGGUAAGUGUAAUUAGUCUGCAUGCCGCCGGGCGCCAUGCCUGCAGGUCGACUCUAGAAAACAUG”, in the experiment with PUM1 PUF domain R3-ARL, the binding signal is 1.22 log2 enrichment (interaction score).
Consider “GGCUAGAACUAGUGGAUCCCCCGGCGCCCGGCGGCUCGAGCCCGGGUAAGUGAAAAUAGUCUGCAUGCCGCCGGGCGCCAUGCCUGCAGGUCGACUCUAGAAAACAUG”, for which the binding signal with PUM1 PUF domain R6-IFL is 7.28 log2 enrichment (interaction score).
As to “GGCUAGAACUAGUGGAUCCCCCGGCGCCCGGCGGCUCGAGCCCGGGUAAGUGUUAAUAGUCUGCAUGCCGCCGGGCGCCAUGCCUGCAGGUCGACUCUAGAAAACAUG”, the binding signal with PUM1 PUF domain R5-GWW was 6.66 log2 enrichment (interaction score).
For the sequence “GGCUAGAACUAGUGGAUCCCCCGGCGCCCGGCGGCUCGAGCCCGGGUAAGUGUAAAUUGUCUGCAUGCCGCCGGGCGCCAUGCCUGCAGGUCGACUCUAGAAAACAUG”, the binding signal with PUM1 PUF domain R1-KER is 3.72 log2 enrichment (interaction score); with PUM1 PUF domain R1-RKS, 4.69 log2 enrichment (interaction score).
For “GGCUAGAACUAGUGGAUCCCCCGGCGCCCGGCGGCUCGAGCCCGGGUAAGUUUAAAUAGUCUGCAUGCCGCCGGGCGCCAUGCCUGCAGGUCGACUCUAGAAAACAUG”, the binding signal in the experiment with PUM1 PUF domain R7-IMR is 2.21 log2 enrichment (interaction score); with PUM1 PUF domain R7-RRY, 3.87 log2 enrichment (interaction score).
Consider “GGCUAGAACUAGUGGAUCCCCCGGCGCCCGGCGGCUCGAGCCCGGGUAAGUGUAUAUAGUCUGCAUGCCGCCGGGCGCCAUGCCUGCAGGUCGACUCUAGAAAACAUG”, for which the binding signal in the experiment with PUM1 PUF domain R4-SMV is 2.15 log2 enrichment (interaction score).
Regarding “GGCUAGAACUAGUGGAUCCCCCGGCGCCCGGCGGCUCGAGCCCGGGUAAGUCUAAAUAGUCUGCAUGCCGCCGGGCGCCAUGCCUGCAGGUCGACUCUAGAAAACAUG”, in the experiment with PUM1 PUF domain R7-RRY, the binding signal was 3.51 log2 enrichment (interaction score).
For the sequence “GGCUAGAACUAGUGGAUCCCCCGGCGCCCGGCGGCUCGAGCCCGGGUAAGUGUAAGUAGUCUGCAUGCCGCCGGGCGCCAUGCCUGCAGGUCGACUCUAGAAAACAUG”, the binding signal in the experiment with PUM1 PUF domain R3-GNE was 2.22 log2 enrichment (interaction score); with PUM1 PUF domain R3-IYS, 4.72 log2 enrichment (interaction score).
For “GGCUAGAACUAGUGGAUCCCCCGGCGCCCGGCGGCUCGAGCCCGGGUAAGUGUAAAUAGUCUGCAUGCCGCCGGGCGCCAUGCCUGCAGGUCGACUCUAGAAAACAUG”, the binding signal with PUM1 PUF domain R3-TFL is 2.81 log2 enrichment (interaction score); in the experiment with PUM1 PUF domain R3-PWV, 3.63 log2 enrichment (interaction score); with PUM1 PUF domain R3-SNP it was 2.72 log2 enrichment (interaction score); in the experiment with PUM1 PUF domain R5-SRI, 2.73 log2 enrichment (interaction score); in the experiment with PUM1 PUF domain R6-SFA it was 3.38 log2 enrichment (interaction score); with PUM1 PUF domain R3-ARL, 3.6 log2 enrichment (interaction score). Further, the binding signal in the experiment with PUM1 PUF domain R8-CHR is 2.18 log2 enrichment (interaction score); in the experiment with PUM1 PUF domain R4-SMV, 3.8 log2 enrichment (interaction score).
Turning to “GGCUAGAACUAGUGGAUCCCCCGGCGCCCGGCGGCUCGAGCCCGGGUAAGUGUCAAUAGUCUGCAUGCCGCCGGGCGCCAUGCCUGCAGGUCGACUCUAGAAAACAUG”, the binding signal in the experiment with PUM1 PUF domain R5-FRQ was 2.71 log2 enrichment (interaction score).
Consider “GGCUAGAACUAGUGGAUCCCCCGGCGCCCGGCGGCUCGAGCCCGGGUAAGUGUAAAUCGUCUGCAUGCCGCCGGGCGCCAUGCCUGCAGGUCGACUCUAGAAAACAUG”, for which the binding signal with PUM1 PUF domain R1-RQN was 4.56 log2 enrichment (interaction score).
In the case of “GGCUAGAACUAGUGGAUCCCCCGGCGCCCGGCGGCUCGAGCCCGGGUAAGUGUACAUAGUCUGCAUGCCGCCGGGCGCCAUGCCUGCAGGUCGACUCUAGAAAACAUG”, the binding signal is 5.24 log2 enrichment (interaction score) with PUM1 PUF domain R4-PWT and 0.58 log2 enrichment (interaction score) in the experiment with PUM1 PUF domain R4-SMV.
